About 2,100 (0.53%) of roughly 400,000 compounds were called active. Another 14% or so got no clear call; they are omitted. This is one part of a sample in which actives are shown more often than they occur. No rule for the calls is given here.
Biological target: Ataxin-2 (Homo sapiens) (UniProt Q99700)
Test: qHTS for Inhibitors of ATXN expression.
Type: functional

Sequence of Ataxin-2 (Homo sapiens) (Q99700 whole entry): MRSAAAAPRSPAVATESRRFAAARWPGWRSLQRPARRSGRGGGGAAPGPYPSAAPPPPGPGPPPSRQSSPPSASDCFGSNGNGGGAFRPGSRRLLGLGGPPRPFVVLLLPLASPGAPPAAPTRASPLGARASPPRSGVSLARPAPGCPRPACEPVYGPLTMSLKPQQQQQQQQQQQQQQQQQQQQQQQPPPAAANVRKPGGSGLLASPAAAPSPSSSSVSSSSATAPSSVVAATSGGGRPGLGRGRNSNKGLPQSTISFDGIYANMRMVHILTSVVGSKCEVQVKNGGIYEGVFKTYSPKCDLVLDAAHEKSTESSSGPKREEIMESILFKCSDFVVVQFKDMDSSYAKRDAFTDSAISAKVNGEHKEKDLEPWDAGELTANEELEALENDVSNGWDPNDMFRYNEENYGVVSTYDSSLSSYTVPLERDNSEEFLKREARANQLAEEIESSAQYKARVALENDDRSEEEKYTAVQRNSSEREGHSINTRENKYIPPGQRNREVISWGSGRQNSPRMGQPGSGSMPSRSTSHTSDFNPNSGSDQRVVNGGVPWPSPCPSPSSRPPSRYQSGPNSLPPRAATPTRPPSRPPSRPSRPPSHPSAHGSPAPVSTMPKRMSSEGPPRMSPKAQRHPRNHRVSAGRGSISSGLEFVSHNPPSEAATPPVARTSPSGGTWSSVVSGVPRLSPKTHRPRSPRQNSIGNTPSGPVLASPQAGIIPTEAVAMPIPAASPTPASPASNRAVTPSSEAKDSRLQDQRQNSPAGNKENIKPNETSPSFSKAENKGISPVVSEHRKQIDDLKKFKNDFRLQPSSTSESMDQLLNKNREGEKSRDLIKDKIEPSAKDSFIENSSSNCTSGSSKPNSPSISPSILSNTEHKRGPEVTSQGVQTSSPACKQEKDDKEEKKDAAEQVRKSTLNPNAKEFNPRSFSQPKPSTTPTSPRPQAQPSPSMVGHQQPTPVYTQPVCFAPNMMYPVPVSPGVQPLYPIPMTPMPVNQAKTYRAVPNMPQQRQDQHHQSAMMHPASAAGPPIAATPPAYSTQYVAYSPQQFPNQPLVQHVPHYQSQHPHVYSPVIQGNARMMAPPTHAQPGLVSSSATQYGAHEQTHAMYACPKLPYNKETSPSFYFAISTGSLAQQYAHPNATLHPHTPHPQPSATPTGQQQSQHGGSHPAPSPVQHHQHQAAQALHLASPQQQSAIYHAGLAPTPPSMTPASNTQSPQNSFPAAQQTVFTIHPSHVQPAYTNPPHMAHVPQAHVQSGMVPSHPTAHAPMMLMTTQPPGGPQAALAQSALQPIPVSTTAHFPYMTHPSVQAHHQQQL

Compound | Potency
CC(C)(C)c1ccc(/C=C2\Oc3c(ccc(O)c3CN3CCN(CCO)CC3)C2=O)cc1 | inactive
NC(=O)c1ccc(NC(=O)CNC(c2ccccc2)c2ccccc2)cc1 | inactive
COc1ccc(NC(=O)c2oc3ccccc3c2NC(=O)COc2ccccc2OC)c(OC)c1 | 35.5 µM (active)
O=[N+]([O-])c1ccc(C2NS(=O)(=O)N=C3CCCCCN32)cc1 (stereo not drawn) | inactive
Cc1ccc(N2C(=O)/C(=C/Nn3cnnc3)c3ccccc3C2=O)cc1 | inactive
COc1ccc(Cl)cc1C(=O)Nc1ccc2nc(Nc3cccc(Cl)c3)cc(C)c2c1 | inactive
CCOc1ccc(C(=O)C2=C(O)C(=O)N(c3ncccn3)C2c2ccc(C)cc2)cc1 (stereo not drawn) | inactive
O=C(O)CSCC(=O)NCc1csc2ccc(Cl)cc12 | inactive
CCOC(=O)Cc1csc(NS(=O)(=O)c2ccc(SC)cc2)n1 | inactive
CCOC(=O)c1c(CC(C)C)csc1N | inactive
COc1ccc(C(=O)NNC(=O)c2ccc3ccccc3n2)cc1 | 17.8 µM (active)
CC1(C)CC2CC(C)(CN2C(S)=Nc2ccccc2)C1 (stereo not drawn) | inactive
COCCN(Cc1ccccc1)C(=O)c1cccc(S(=O)(=O)N2CCCc3ccccc32)c1 | inactive
O=C(O)c1cc(Cl)ccc1-c1ccc(/C=C/c2cc(C(F)(F)F)nc(O)n2)o1 | inactive
COc1cc2ccc(=O)oc2c(O[C@@H]2O[C@H](CO)[C@@H](O)[C@H](O)[C@H]2O)c1O | inactive
O=C(NNc1c2ccccc2nc2ccccc12)c1ccccc1O | 35.5 µM (active)
CCn1cc(C(=O)N(C)Cc2ccc(OC(F)F)cc2)c(=O)c2ccc(C)nc21 | inactive
CCOC(=O)C1=C(CN2CCN(c3ccc(OC)cc3)CC2)NC(=O)NC1c1ccc(Cl)cc1 (stereo not drawn) | 39.8 µM (active)
O=C(CCS(=O)(=O)c1ccccc1)Nc1nc2c(s1)COc1ccccc1-2 | 33.6 µM (active)
Cc1nc(-c2ccc([N+](=O)[O-])cc2)c(-c2ccccc2)o1 | inactive
O=C(CN1C(=O)NC(Cc2c[nH]c3ccccc23)C1=O)Nc1ccc(F)c(F)c1F (stereo not drawn) | inactive

Compound | Potency
CC(C)=CCC/C(C)=C/CNC(=O)C[C@H]1C[C@H](C(=O)N2CCOCC2)[C@@]2(C)c3[nH]c4cc(-c5ccco5)ccc4c3CCN2C1=O | 39.8 µM (active)
COc1ccc(/C=N/NC(=O)c2[nH]c3ccc(Cl)cc3c2-c2ccccc2)c(C(=O)O)c1OC | inactive
COc1ccc2c(c1)cc(C(=O)N/N=C/c1c(O)c(C(=O)O)cc3ccccc13)n2C | inactive
CCCCc1cc(-c2nnc(S)o2)c2ccccc2n1 | inactive
Cc1nn2c(-c3ccc(F)cc3)ccnc2c1Cl | inactive
COCCCn1c(N)c(-c2nc3ccccc3n2C)c2nc3ccccc3nc21 | inactive
Cc1ccc(SCc2c(C(=O)N/N=C/c3ccoc3)nnn2-c2nonc2N)cc1 | inactive
CCOc1ccccc1-c1c2cc(O)c(=O)cc-2oc2cc(O)c(O)cc12 | 11.2 µM (active)
Cc1cc(C)nc(Sc2ncnc(N)c2[N+](=O)[O-])n1 | 16.8 µM (active)
CN(CC(=O)Nc1cccc(Cl)c1)S(=O)(=O)c1ccc2[nH]c3c(c2c1)CCCC3 | 39.8 µM (active)
COc1ccc(NC(=O)N(C)[C@H]2C[C@H]3c4[nH]c5ccc(-c6cccc(C)c6)cc5c4CCN3C[C@H]2[C@H](C)O)cc1 | 39.8 µM (active)
O=C(N/N=C/c1cc([N+](=O)[O-])ccc1O)c1ccc2c(c1)OCCO2 | 50.1 µM (active)
Cc1ccccc1-c1nnn(CC(=O)Nc2ccc3c(c2)OCO3)n1 | inactive
O=C1c2cccc3c(O)ccc(c23)C(=O)N1Cc1ccco1 | inactive
COC(=O)c1sc(-c2ccc(C(C)(C)C)cc2)cc1NC(=O)/C=C/C(=O)O | 39.8 µM (active)
C[C@@H](NC(=O)c1[nH]cnc1C(=O)N[C@@H](Cc1ccccc1)C(=O)OC(C)(C)C)c1ccccc1 | 35.5 µM (active)
CC(C)=CCN1CCN(Cc2cccc3nonc23)CC1CCO (stereo not drawn) | inactive
O=C(Cc1csc(Nc2nc(S)nc3ccccc23)n1)N1CCN(c2cccc(C(F)(F)F)c2)CC1 | inactive
O=C1CN(C(=O)NCC(=O)N2CCCC2)c2ccccc2N1 | inactive
COc1ccc(C(=O)/C(C#N)=N/Nc2ccc([N+](=O)[O-])cc2)cc1 | 10 µM (active)
COCc1cc(C)nc2oc(C(=O)c3ccccc3)c(N)c12 | inactive

Compound | Potency
CN(C)c1ccc(/C=C/c2nc3ccccc3c(=O)n2CCO)cc1 | inactive
Cc1ccccc1/C=C/c1nc(O)c2ccccc2n1 | 31.6 µM (active)
Nc1ccc2nn(-c3ccccc3)nc2c1 | inactive
CCOc1ccc(N2C(=O)c3[nH]nc(-c4cccs4)c3C2c2cccc(F)c2)cc1 (stereo not drawn) | 39.8 µM (active)
COc1cc(/C=C2/C(=N)N3C(SC)=NSC3=NC2=O)ccc1OC(=O)c1ccco1 | inactive
Cc1cccn2c(=O)c3cc(C(N)=S)c(=N)n(CCCOC(C)C)c3nc12 | inactive
CCc1ccc(/C=C2\Oc3c(ccc(O)c3CN3CCN(CCO)CC3)C2=O)cc1 | inactive
Cc1c(O)c(CN2CCCC2)cc2c3c(c(=O)oc12)CCC3 | inactive
COc1cc(/C=C(/C#N)c2nc3ccccc3[nH]2)ccc1OCC(=O)Nc1ccccc1C(C)C | inactive
COCC(C)OC(=O)c1c(N)n(CCCN2CCOCC2)c2nc3ccccc3nc12 (stereo not drawn) | inactive
CSc1nc(N2CCN(c3ccccc3Cl)CC2)c2ccccc2n1 | inactive
O=C1OCCN1C(=O)[C@H]1[C@H](c2ccccc2)C(c2cccc(Cl)c2)=NN1c1ccc(Br)cc1 | inactive
COCCCn1c(=N)c(C(=O)NCC2CCCO2)cc2c(=O)n3cccc(C)c3nc21 (stereo not drawn) | inactive
CCN(C(=O)COC(=O)c1cc(-c2ccc(C)o2)nc2ccccc12)C1CCS(=O)(=O)C1 (stereo not drawn) | inactive
COc1ccc(Cl)cc1NC(=O)Cn1c(=O)n(CCCC(=O)NCCc2ccc(OC)c(OC)c2)c(=O)c2ccccc21 | 39.8 µM (active)
Cc1cc(C2(c3ccc(O)c(C)c3)C(=O)N(C)c3ccc(Br)cc32)ccc1O | 44.7 µM (active)
COc1ccc(-c2nn(-c3ccccc3)cc2/C=N/Nc2ccc3ccccc3n2)cc1OC | inactive
CC(=O)N1CCN(S(=O)(=O)c2ccc(F)c(Cl)c2)CC1 | inactive
N#Cc1cccc(-c2csc(C(O)(c3ccccc3)C(F)(F)F)n2)c1 (stereo not drawn) | 20 µM (active)
C#CC(=O)N(c1ccc(OC)c(OC)c1)C(C(=O)NC1CCCC1)c1cccs1 (stereo not drawn) | 25.1 µM (active)
Cc1cc(-c2ccccc2)nc2oc(C(=O)NN)c(N)c12 | inactive

— ChEMBL document CHEMBL1201862, “PubChem BioAssay data set” (2004)
